# MEP2 TOR yeast: alters MEP2-GFP fluorescence in TOR pathway yeast screen | GFP response vs DMSO, % at 10 µM | AID 2016 | hit rate 0.51% among 330,000 | S. cerevisiae MEP2-GFP strain, flow cytometry GFP, 3 h; 100% = DMSO control level;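 active means GFP response versus DMSO above a set limit, roughly screen mean plus 3 SD, cut at about 180% in these data; inconclusive means fewer than 70 cells counted for a yeast strain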;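 further: median GFP fluorescence of the barcode-gated MEP2-GFP cells per well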
# Myeloid diff 2: myeloid differentiation induction | ER-HoxA9 myeloid progenitors, lysozyme-GFP differentiation, flow cytometry | calls only at 10 µM | hit rate 1% among 360,000;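 active means normalized GFP-positive differentiation at or above the plate's own cutoff, the solvent-only control mean plus 3 SD; inconclusive means no clear call, values can overlap the other calls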;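 further: cells exposed to compound for four days before flow analysis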
# LAP4 TOR yeast: modulators of TOR pathway LAP4-GFP in S. cerevisiae. hit rate 0.34% among 320,000. GFP response vs DMSO, % at 10 µM. S. cerevisiae LAP4-GFP multiplex, flow cytometry GFP, 3 h; median GFP as percent of DMSO wells;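 active means GFP response vs DMSO above a set limit, about the screen mean plus 3 SD, cut at about 150% in these data; inconclusive means under 70 cell events counted for the yeast strain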
# AGP1 TOR yeast: alters AGP1-GFP fluorescence in TOR pathway yeast screen | S. cerevisiae AGP1-GFP multiplex flow cytometry, 3 h; GFP as percent of DMSO wells | GFP response vs DMSO, % at 10 µM | hit rate 0.02% among 320,000;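 active means GFP response relative to DMSO above a set limit, near screen average plus 3 SD, cut at about 150% in these data; inconclusive means fewer than 70 cells counted for the yeast strain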;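 further: median GFP channel fluorescence of the gated AGP1 strain per well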
# CIT2 TOR yeast: alters CIT2-GFP fluorescence in TOR pathway yeast screen; S. cerevisiae CIT2-GFP strain, flow cytometry, 3 h; 100 means same as DMSO wells; AID 2029; GFP response vs DMSO, % at 10 µM; hit rate 0.065% among 320,000;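 active means GFP response relative to DMSO above a set limit, near the screen mean plus 3 SD, cut at about 150% in these data; inconclusive means Fewer than 70 cells measured for a yeast strain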;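 further: ratio of well median GFP fluorescence to mean of DMSO wells on the plate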
# RPL19A TOR yeast: alters RPL19A-GFP fluorescence in TOR pathway yeast screen. S. cerevisiae RPL19A-GFP strain, flow cytometry, 3 h; hits give low values. hit rate 0.3% among 330,000. percent response vs DMSO, % at 10 µM;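 active means percent response vs DMSO below 50%; inconclusive means fewer than 70 events counted for the yeast strain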;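 further: median channel GFP fluorescence of the barcoded RPL19A-GFP strain; ratio of sample median GFP to plate DMSO average so 100% = DMSO; lower means less RPL19A-GFP as with rapamycin TOR inhibition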
# * = called active by the depositor; i = inactive; ? = inconclusive; . = not tested or not shown; + = active, no number; [ ] = another dose, or the depositor's remark. Most compounds without a hit are left out; they make up all but 1.8% or so of the library.
SMILES,MEP2 TOR yeast,Myeloid diff 2,LAP4 TOR yeast,AGP1 TOR yeast,CIT2 TOR yeast,RPL19A TOR yeast
N#Cc1c2c(c(=S)n(-c3ccccc3)c1N)CCCC2,93,+,84,86,93,86
CCn1cc(C(=O)O)c(=O)c2cc(F)c(N3CCN(C(=S)NC(=O)c4ccc(F)cc4)CC3)cc21,95,i,99,104,96,102
COc1ccc(/C=C/C(=O)c2ccc(O)cc2)cc1CN1CCOCC1,102,+,86,85,92,93
O=C(Nc1ccc(F)cc1)NC1CCCCCCC1,105,i,88,?,83,118
CCCC(c1nnnn1CC(=O)OCC)N(Cc1cc2c(C)cc(C)cc2[nH]c1=O)C1CCCC1 (configuration not stated),181*[may fluoresce violet],i,88,24,?,58
O=C(COc1ccc(Br)cc1)Nc1ccccc1N1CCCC1,529*[may fluoresce violet],i,94,16,?,79
FC(F)(F)c1cc(C(F)(F)F)n2nc(-c3sccc3-n3cccc3)cc2n1,108,+,104,107,100,108
Cc1ccc(C)c(S(=O)(=O)ON2C(=O)c3ccccc3C2=O)c1,85,i,137,68,81,92
O=C(NCc1ccccc1)c1n[nH]nc1-c1ccccc1O,103,+,96,96,99,103
Cc1nc(NS(=O)(=O)c2ccccc2)sc1C(=O)NNS(=O)(=O)c1ccccc1,105,i,97,104,108,105
O=C(OC1Cn2c(=O)ccc(=O)n2C1)c1ccc([N+](=O)[O-])cc1,99,i,102,102,100,103
O=C(C[n+]1cc(Br)cc2ccccc21)c1ccc(Br)cc1,107,i,98,109,102,108
O=C(NCc1ccc(OC(F)(F)F)cc1)C12CN(Cc3ccccc3)CC1C(c1cccc([N+](=O)[O-])c1)=NO2 (configuration not stated),106,i,95,103,96,96
CCOC(=O)CC12CN3CN(C1)CC(CC(=O)OCC)(C3)C2=O,101,+,98,99,93,96
CCOC(=O)CNc1nc(C#N)nc(N2CCOCC2)n1,192*[may fluoresce violet],i,89,?,?,45*[may fluoresce violet]
C=CCn1c(C)cc(-c2csc(NC(=O)C3=COCCO3)n2)c1C,94,i,110,103,100,93
COc1ccccc1-c1nnc(NC(=O)c2ccc3c(c2)OCO3)s1,272*,?,124,99,115,97
CCCCCCNC(=O)Cc1nc2nc(C)cc(C)n2n1,107,i,103,107,117,105
CC1C/C(=C/c2ccncc2)C(=O)/C(=C/c2ccncc2)C1 (configuration not stated),389*[may fluoresce violet],i,125,10,?,38*[may fluoresce violet]
Cc1ccc(-c2csc(N)n2)s1,93,i,111,105,105,101
CC(=O)c1sc(NC(=O)CCNC(=O)c2ccco2)nc1-c1ccccc1,97,i,96,98,94,97
Cc1cccc(OCC(=O)NNC(=O)c2ccc([N+](=O)[O-])cc2)c1,93,i,115,100,86,97
O=c1[nH][nH]c(=O)c2cc([N+](=O)[O-])ccc12,102,i,103,103,94,97
CCCN1CCN(C(=O)c2cccc3c2C(=O)N(CCOC)C3)CC1,98,i,115,94,94,94
C[C@@H]1CN([C@H](C)CO)C(=O)CCCn2cc(nn2)CO[C@H]1CN(C)C(=O)C1CC1,.,i,.,.,.,.
SMILES,MEP2 TOR yeast,Myeloid diff 2,LAP4 TOR yeast,AGP1 TOR yeast,CIT2 TOR yeast,RPL19A TOR yeast
CC(C)[C@H](NC(=O)C1(c2ccccc2)CCN(C(=O)OC(C)(C)C)CC1)C(=O)O,97,+,87,97,104,101
O=C(O)c1cc(-c2ccc3ccccc3c2)nc2ccc(F)cc12,101,+,104,94,97,99
Cc1nn(Cc2cccc(C(=O)Nc3ccn(Cc4ccccc4)n3)c2)c(C)c1[N+](=O)[O-],100,+,97,89,101,92
Cc1ccc(C(C)C)c(OCC(=O)NN=C(CCl)CCl)c1,94,.,114,113,95,99
O=C(NCc1ccccc1)N1CCC(CO)(CCc2ccccc2)CC1,109,i,121,117,113,100
O=C1NCCN/C1=C\C(=O)c1cccc(Br)c1,100,i,112,109,96,102
Cc1cc(=O)[nH]c(N/N=C/c2cccs2)n1,308*[may fluoresce violet],i,87,25,?,47*[may fluoresce violet]
CC(=O)NCCc1nc2cc(NC(=O)c3cccs3)ccc2n1C,271*[may fluoresce violet],i,99,50,?,90
O=C(O)CCC(=O)NN1C(=O)c2ccccc2NC1c1ccco1 (configuration not stated),101,i,105,102,98,102
CN(C(=O)CSc1nc(O)cc(=O)n1C1CCCC1)c1ccccc1,270*[may fluoresce violet],i,99,19,?,53
O=C(/C=C/c1ccco1)Oc1cc(Br)cc(/C=N/NC(=O)c2ccccc2O)c1,296*[may fluoresce violet],?,72,18,?,37*[may fluoresce violet]
Cc1cc(N2CCN(C(=O)c3ccco3)CC2)n2nc(-c3cccc(F)c3)cc2n1,100,+,106,88,93,93
Cn1c(C(=O)NCCN2CCN(c3ccccc3F)CC2)cc2c(=O)n(C)c3ccccc3c21,101,+,104,103,93,92
CC(C)(C)OC(=O)[C@H](CCCCN)NC(=O)c1[nH]cnc1C(=O)N[C@@H](Cc1ccccc1)C(=O)OCc1ccccc1,.,+,.,.,.,.
COc1ccc(CN2C(=NC(=O)C3CC3)SC3CS(=O)(=O)CC32)cc1OC (configuration not stated),96,+,92,95,100,99
COc1ccc(Cl)cc1C1=NOC2(CCC2)C(=O)N1Cc1ccc(NC(C)=O)cc1,.,i,.,.,.,.
COC(=O)c1ccccc1OCC(=O)NC1CCCCC1,99,i,165*,97,79,96
COCCn1c(SCC(=O)Nc2ccc3c(c2)OCCO3)nc2c(c1=O)SC(C)C2 (configuration not stated),94,+,96,95,87,96
Cc1ccc(OCC(=O)NCCNC(=O)c2cnccn2)cc1C,.,i,.,.,.,.

# Screening results as filed in PubChem.
